Assay results: PMC7862700, “An all-to-all approach to the identification of sequence-specific readers for epigenetic DNA modifications on cytosine”

Legend:
Experiment in all cases: DAPPL (digital affinity profiling via proximity ligation, sequencing); 10 mM Tris-HCl pH 7.5, 50 mM NaCl, 1 mM DTT, 4% glycerol, room temperature, 30 min; GST-TFs on glutathione beads, 16-mer random dsDNA library, 0.1% formaldehyde crosslink after washing; high values mean tight binding
Conditions in all cases: protein: recombinant; tags: N-terminal GST; dsDNA, one strand shown
FLI1 = biological target: T1, FLI1 (Homo sapiens, UniProt Q01543 1-452)
T1 sequence: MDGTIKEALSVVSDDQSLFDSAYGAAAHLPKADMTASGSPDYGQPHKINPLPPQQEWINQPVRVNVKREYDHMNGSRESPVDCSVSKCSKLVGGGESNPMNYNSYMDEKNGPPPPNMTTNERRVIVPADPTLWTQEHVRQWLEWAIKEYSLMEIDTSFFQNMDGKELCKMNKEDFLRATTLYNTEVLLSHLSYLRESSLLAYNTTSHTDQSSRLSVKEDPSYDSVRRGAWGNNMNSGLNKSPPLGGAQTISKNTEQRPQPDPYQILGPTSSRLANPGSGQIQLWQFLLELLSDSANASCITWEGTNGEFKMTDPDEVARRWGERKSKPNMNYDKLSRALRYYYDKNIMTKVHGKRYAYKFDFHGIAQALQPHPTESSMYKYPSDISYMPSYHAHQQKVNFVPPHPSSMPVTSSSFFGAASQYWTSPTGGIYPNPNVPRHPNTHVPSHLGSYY
Method in brief: (§1)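 GST fusions of human transcription factors were expressed in yeast and captured with glutathione beads. Once given DNA barcodes and pooled alongside a tag-only sample, they were incubated for 30 min at room temperature with 200 nmole of a random double-stranded 16-mer DNA library in Tris/NaCl/DTT/glycerol buffer, then washed, crosslinked (0.1% formaldehyde), proximity-ligated, PCR-amplified and sequenced on an Illumina NextSeq500. The binding signal of each hexamer is its read frequency for a factor divided by its frequency for the tag-only sample.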

ELK1 = biological target: T2, ELK1 (Homo sapiens, UniProt P19419 1-428)
T2 sequence: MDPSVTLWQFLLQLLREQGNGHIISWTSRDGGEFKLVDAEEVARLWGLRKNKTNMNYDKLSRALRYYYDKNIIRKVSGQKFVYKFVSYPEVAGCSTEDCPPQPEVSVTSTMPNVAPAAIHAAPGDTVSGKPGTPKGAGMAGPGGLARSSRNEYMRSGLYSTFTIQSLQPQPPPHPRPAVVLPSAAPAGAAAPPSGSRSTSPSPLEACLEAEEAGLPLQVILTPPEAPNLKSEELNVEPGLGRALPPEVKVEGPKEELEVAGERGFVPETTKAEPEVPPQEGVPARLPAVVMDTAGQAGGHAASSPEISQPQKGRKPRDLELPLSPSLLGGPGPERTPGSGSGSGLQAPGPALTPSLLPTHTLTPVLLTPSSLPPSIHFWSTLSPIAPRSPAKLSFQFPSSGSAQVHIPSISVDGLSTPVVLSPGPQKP
Method in brief: as §1

GABPA = biological target: T3, GABPA (Homo sapiens, UniProt Q06546 1-454)
T3 sequence: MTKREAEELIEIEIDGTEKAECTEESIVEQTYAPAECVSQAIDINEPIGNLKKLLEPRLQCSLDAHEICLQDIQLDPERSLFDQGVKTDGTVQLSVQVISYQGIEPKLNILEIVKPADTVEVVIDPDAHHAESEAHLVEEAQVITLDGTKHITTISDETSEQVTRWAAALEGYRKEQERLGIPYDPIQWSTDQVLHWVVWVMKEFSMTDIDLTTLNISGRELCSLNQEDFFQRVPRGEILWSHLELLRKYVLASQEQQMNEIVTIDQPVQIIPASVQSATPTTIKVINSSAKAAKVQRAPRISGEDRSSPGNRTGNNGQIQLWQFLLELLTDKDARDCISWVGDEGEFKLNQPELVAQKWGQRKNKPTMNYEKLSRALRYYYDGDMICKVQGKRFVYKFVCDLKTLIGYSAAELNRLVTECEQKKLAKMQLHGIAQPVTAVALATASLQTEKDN
Method in brief: as §1

ERG = biological target: T4, ERG (Homo sapiens, UniProt P11308 1-479)
T4 sequence: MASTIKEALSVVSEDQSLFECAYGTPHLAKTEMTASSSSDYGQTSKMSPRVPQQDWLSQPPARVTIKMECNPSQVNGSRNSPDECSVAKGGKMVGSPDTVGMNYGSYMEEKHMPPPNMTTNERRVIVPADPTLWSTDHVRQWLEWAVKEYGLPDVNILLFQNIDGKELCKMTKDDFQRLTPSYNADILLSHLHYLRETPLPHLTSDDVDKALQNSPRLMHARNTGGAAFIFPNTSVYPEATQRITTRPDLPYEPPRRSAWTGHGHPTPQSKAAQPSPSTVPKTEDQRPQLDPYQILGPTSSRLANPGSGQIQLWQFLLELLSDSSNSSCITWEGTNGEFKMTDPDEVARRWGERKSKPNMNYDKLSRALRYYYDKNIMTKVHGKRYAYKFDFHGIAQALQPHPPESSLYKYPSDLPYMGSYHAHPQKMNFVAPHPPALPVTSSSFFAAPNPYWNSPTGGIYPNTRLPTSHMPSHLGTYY
Method in brief: as §1

ELF1 = ELF1 (Homo sapiens, UniProt P32519 1-619)
Sequence of ELF1 (P32519 whole entry): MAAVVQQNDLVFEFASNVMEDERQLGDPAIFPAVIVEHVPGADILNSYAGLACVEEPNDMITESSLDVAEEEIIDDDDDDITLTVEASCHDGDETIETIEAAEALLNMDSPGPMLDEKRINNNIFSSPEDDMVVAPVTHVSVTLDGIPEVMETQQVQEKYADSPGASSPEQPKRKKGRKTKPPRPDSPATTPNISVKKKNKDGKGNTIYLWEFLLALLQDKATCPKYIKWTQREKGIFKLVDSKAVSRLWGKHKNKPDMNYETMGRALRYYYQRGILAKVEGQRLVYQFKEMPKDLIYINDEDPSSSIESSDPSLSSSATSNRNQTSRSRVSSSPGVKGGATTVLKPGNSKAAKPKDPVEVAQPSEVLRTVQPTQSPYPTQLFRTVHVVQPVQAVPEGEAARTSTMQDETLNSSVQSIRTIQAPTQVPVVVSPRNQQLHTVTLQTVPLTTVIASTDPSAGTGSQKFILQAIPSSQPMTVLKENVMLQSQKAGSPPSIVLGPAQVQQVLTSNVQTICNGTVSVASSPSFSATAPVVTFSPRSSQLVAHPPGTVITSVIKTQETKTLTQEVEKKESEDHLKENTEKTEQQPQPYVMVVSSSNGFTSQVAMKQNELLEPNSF
Method in brief: as §1

EHF = biological target: T5, EHF (Homo sapiens, UniProt Q9NZC4 1-300)
T5 sequence: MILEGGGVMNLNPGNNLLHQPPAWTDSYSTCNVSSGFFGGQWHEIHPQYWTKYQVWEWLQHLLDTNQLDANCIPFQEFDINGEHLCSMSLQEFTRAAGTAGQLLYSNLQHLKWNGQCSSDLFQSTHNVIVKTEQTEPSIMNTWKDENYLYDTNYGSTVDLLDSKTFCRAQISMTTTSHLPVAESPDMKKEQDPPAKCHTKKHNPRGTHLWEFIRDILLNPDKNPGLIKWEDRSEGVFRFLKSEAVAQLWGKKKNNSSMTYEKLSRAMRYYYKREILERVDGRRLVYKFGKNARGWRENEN
Method in brief: as §1

SPI1 = SPI1 (Homo sapiens, UniProt P17947 1-270)
Method in brief: as §1

SPIB = SPIB (Homo sapiens, UniProt Q01892 1-262)
Sequence of SPIB (Q01892 whole entry): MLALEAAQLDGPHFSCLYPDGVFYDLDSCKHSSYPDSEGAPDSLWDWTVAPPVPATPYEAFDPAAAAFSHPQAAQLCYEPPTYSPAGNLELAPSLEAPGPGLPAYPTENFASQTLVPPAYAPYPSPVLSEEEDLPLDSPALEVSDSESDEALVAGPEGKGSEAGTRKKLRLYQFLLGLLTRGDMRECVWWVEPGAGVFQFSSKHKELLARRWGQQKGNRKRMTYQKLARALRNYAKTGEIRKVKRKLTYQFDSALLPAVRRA
Method in brief: as §1

ELK3 = biological target: T6, ELK3 (Homo sapiens, UniProt P41970 1-407)
T6 sequence: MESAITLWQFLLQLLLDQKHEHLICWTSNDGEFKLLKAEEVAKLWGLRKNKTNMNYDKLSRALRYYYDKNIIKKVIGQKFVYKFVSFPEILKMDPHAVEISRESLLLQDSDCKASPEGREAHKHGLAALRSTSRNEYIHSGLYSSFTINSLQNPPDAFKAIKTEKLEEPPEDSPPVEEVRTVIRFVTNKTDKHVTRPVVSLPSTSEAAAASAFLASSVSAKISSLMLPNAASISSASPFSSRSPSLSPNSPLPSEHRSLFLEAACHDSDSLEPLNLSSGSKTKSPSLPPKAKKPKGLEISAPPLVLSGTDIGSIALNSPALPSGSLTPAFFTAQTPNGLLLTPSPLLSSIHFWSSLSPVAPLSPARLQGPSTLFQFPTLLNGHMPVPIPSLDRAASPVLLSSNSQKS
Method in brief: as §1

Sequence	binding signal (FLI1)	binding signal (ELK1)	binding signal (GABPA)	binding signal (ERG)	binding signal (ELF1)	binding signal (EHF)	binding signal (SPI1)	binding signal (SPIB)	binding signal (ELK3)
ATACCC	1.18 fold enrichment (6-mer frequency, TF over GST control)	1.17 fold enrichment (6-mer frequency, TF over GST control)	1.19 fold enrichment (6-mer frequency, TF over GST control)	1.19 fold enrichment (6-mer frequency, TF over GST control)	1.2 fold enrichment (6-mer frequency, TF over GST control)	1.21 fold enrichment (6-mer frequency, TF over GST control)	1.13 fold enrichment (6-mer frequency, TF over GST control)	1.14 fold enrichment (6-mer frequency, TF over GST control)	1.13 fold enrichment (6-mer frequency, TF over GST control)
TCACTC	1.16 fold enrichment (6-mer frequency, TF over GST control)	1.19 fold enrichment (6-mer frequency, TF over GST control)	1.28 fold enrichment (6-mer frequency, TF over GST control)	1.18 fold enrichment (6-mer frequency, TF over GST control)	1.34 fold enrichment (6-mer frequency, TF over GST control)	1.27 fold enrichment (6-mer frequency, TF over GST control)	1.21 fold enrichment (6-mer frequency, TF over GST control)	1.26 fold enrichment (6-mer frequency, TF over GST control)	1.18 fold enrichment (6-mer frequency, TF over GST control)
CTCTTT	1.37 fold enrichment (6-mer frequency, TF over GST control)	1.33 fold enrichment (6-mer frequency, TF over GST control)	1.39 fold enrichment (6-mer frequency, TF over GST control)	1.43 fold enrichment (6-mer frequency, TF over GST control)	1.53 fold enrichment (6-mer frequency, TF over GST control)	1.55 fold enrichment (6-mer frequency, TF over GST control)	2.23 fold enrichment (6-mer frequency, TF over GST control)	1.42 fold enrichment (6-mer frequency, TF over GST control)	1.66 fold enrichment (6-mer frequency, TF over GST control)
TTGCCC	1.37 fold enrichment (6-mer frequency, TF over GST control)	1.43 fold enrichment (6-mer frequency, TF over GST control)	1.33 fold enrichment (6-mer frequency, TF over GST control)	1.28 fold enrichment (6-mer frequency, TF over GST control)	1.3 fold enrichment (6-mer frequency, TF over GST control)	1.22 fold enrichment (6-mer frequency, TF over GST control)	1.29 fold enrichment (6-mer frequency, TF over GST control)	1.33 fold enrichment (6-mer frequency, TF over GST control)	1.23 fold enrichment (6-mer frequency, TF over GST control)
TTGGCA	1.15 fold enrichment (6-mer frequency, TF over GST control)	1.23 fold enrichment (6-mer frequency, TF over GST control)	1.08 fold enrichment (6-mer frequency, TF over GST control)	1.15 fold enrichment (6-mer frequency, TF over GST control)	1.13 fold enrichment (6-mer frequency, TF over GST control)	1.08 fold enrichment (6-mer frequency, TF over GST control)	1.16 fold enrichment (6-mer frequency, TF over GST control)	1.15 fold enrichment (6-mer frequency, TF over GST control)	1.17 fold enrichment (6-mer frequency, TF over GST control)
CAACTT	1.62 fold enrichment (6-mer frequency, TF over GST control)	1.62 fold enrichment (6-mer frequency, TF over GST control)	1.53 fold enrichment (6-mer frequency, TF over GST control)	1.68 fold enrichment (6-mer frequency, TF over GST control)	1.55 fold enrichment (6-mer frequency, TF over GST control)	1.54 fold enrichment (6-mer frequency, TF over GST control)	1.69 fold enrichment (6-mer frequency, TF over GST control)	1.68 fold enrichment (6-mer frequency, TF over GST control)	1.59 fold enrichment (6-mer frequency, TF over GST control)
TTTGAA	1.22 fold enrichment (6-mer frequency, TF over GST control)	1.09 fold enrichment (6-mer frequency, TF over GST control)	1.2 fold enrichment (6-mer frequency, TF over GST control)	1.21 fold enrichment (6-mer frequency, TF over GST control)	1.23 fold enrichment (6-mer frequency, TF over GST control)	1.24 fold enrichment (6-mer frequency, TF over GST control)	1.2 fold enrichment (6-mer frequency, TF over GST control)	1.2 fold enrichment (6-mer frequency, TF over GST control)	1.17 fold enrichment (6-mer frequency, TF over GST control)
GCCTCG	1.41 fold enrichment (6-mer frequency, TF over GST control)	1.26 fold enrichment (6-mer frequency, TF over GST control)	1.34 fold enrichment (6-mer frequency, TF over GST control)	1.45 fold enrichment (6-mer frequency, TF over GST control)	1.42 fold enrichment (6-mer frequency, TF over GST control)	1.3 fold enrichment (6-mer frequency, TF over GST control)	1.21 fold enrichment (6-mer frequency, TF over GST control)	1.19 fold enrichment (6-mer frequency, TF over GST control)	1.26 fold enrichment (6-mer frequency, TF over GST control)
CTCACA	1.29 fold enrichment (6-mer frequency, TF over GST control)	1.3 fold enrichment (6-mer frequency, TF over GST control)	1.38 fold enrichment (6-mer frequency, TF over GST control)	1.34 fold enrichment (6-mer frequency, TF over GST control)	1.35 fold enrichment (6-mer frequency, TF over GST control)	1.42 fold enrichment (6-mer frequency, TF over GST control)	1.27 fold enrichment (6-mer frequency, TF over GST control)	1.38 fold enrichment (6-mer frequency, TF over GST control)	1.41 fold enrichment (6-mer frequency, TF over GST control)
ATTTGG	1.44 fold enrichment (6-mer frequency, TF over GST control)	1.33 fold enrichment (6-mer frequency, TF over GST control)	1.39 fold enrichment (6-mer frequency, TF over GST control)	1.36 fold enrichment (6-mer frequency, TF over GST control)	1.36 fold enrichment (6-mer frequency, TF over GST control)	1.35 fold enrichment (6-mer frequency, TF over GST control)	1.38 fold enrichment (6-mer frequency, TF over GST control)	1.32 fold enrichment (6-mer frequency, TF over GST control)	1.33 fold enrichment (6-mer frequency, TF over GST control)
ATCCTG	1.38 fold enrichment (6-mer frequency, TF over GST control)	1.43 fold enrichment (6-mer frequency, TF over GST control)	1.34 fold enrichment (6-mer frequency, TF over GST control)	1.62 fold enrichment (6-mer frequency, TF over GST control)	1.36 fold enrichment (6-mer frequency, TF over GST control)	1.41 fold enrichment (6-mer frequency, TF over GST control)	1.4 fold enrichment (6-mer frequency, TF over GST control)	1.55 fold enrichment (6-mer frequency, TF over GST control)	1.5 fold enrichment (6-mer frequency, TF over GST control)
CCACTA	1.1 fold enrichment (6-mer frequency, TF over GST control)	1.14 fold enrichment (6-mer frequency, TF over GST control)	1.14 fold enrichment (6-mer frequency, TF over GST control)	1.08 fold enrichment (6-mer frequency, TF over GST control)	1.13 fold enrichment (6-mer frequency, TF over GST control)	1.06 fold enrichment (6-mer frequency, TF over GST control)	1.04 fold enrichment (6-mer frequency, TF over GST control)	1.04 fold enrichment (6-mer frequency, TF over GST control)	1.22 fold enrichment (6-mer frequency, TF over GST control)
GTAAAT	1.02 fold enrichment (6-mer frequency, TF over GST control)	1.09 fold enrichment (6-mer frequency, TF over GST control)	1.21 fold enrichment (6-mer frequency, TF over GST control)	1.14 fold enrichment (6-mer frequency, TF over GST control)	1.16 fold enrichment (6-mer frequency, TF over GST control)	1.15 fold enrichment (6-mer frequency, TF over GST control)	1.22 fold enrichment (6-mer frequency, TF over GST control)	1.18 fold enrichment (6-mer frequency, TF over GST control)	1.16 fold enrichment (6-mer frequency, TF over GST control)
